Results as given in ChEMBL document CHEMBL4513216, “Probing the Open Global Health Chemical Diversity Library for Multistage-Active Starting Points for Next-Generation Antimalarials” (ACS Infect Dis, 2020).
The whole screen tested about 69,000 compounds, of which about 8,600 (12%) showed an effect of 50% or more. The list comes from a sample in which strong results are over-represented; it also holds similar structures and randomly drawn compounds.

These molecules were tested on Plasmodium berghei (assay: Screen against P. berghei liver stage (PbLuc), transformed with Luciferase, at 10uM). Details: tested at 10 uM.
Assay type: functional, HepG2

Structure (SMILES)	INHIBITION [%]
CN(Cc1cccc(OC(F)(F)F)c1)C(=O)Cc1ccon1	19.5
COc1ccc(CN(Cc2cccnc2)CC2CCCO2)c(OC)c1 (configuration not stated)	22.2
CC(=O)N1CCOCC2(C1)CN(S(C)(=O)=O)CCO2 (configuration not stated)	18.7
COCCNc1cc(-c2ccccc2S(N)(=O)=O)c2cc[nH]c2n1	23
CCc1c(C)nc2cc(C3CCN(Cc4ccc(F)cc4)C3)nn2c1O (configuration not stated)	66.5
C1CCN(c2nc(N3CCOCC3)nc3[nH]nnc23)CC1	36.7
CN(C)c1cc(CNC(=O)c2c(F)cccc2F)ccn1	-7.35
COc1cccc(OC2CN(C(=O)c3sccc3C)C2)c1	-17.6
CCC[C@H]1CN(CCS(C)(=O)=O)C[C@@H]1NC(=O)c1ccn(C)n1	61.2
Cc1nn(C)c(C)c1C1COCCN1c1ncnc2sccc12 (configuration not stated)	-7.11
Cc1cccc(C2CCCCCN2C(=O)c2cn(CC(N)=O)nn2)c1 (configuration not stated)	-15.245
Cc1cc(C)n(CC2CN(CCOc3ccc(C#N)cc3)CCO2)n1 (configuration not stated)	51.1
Cc1noc([C@@]23CCO[C@@H]2CCN(C(=O)c2cc(C)on2)C3)n1	61.9
COC(=O)c1ccc(N2CCN(C(=O)c3cccnc3)C(C)C2)cc1 (configuration not stated)	81.1
CN1CCN(C(=O)c2cc3sccc3n2Cc2ccccc2Cl)CC1	11.7
CCN1C[C@@H]2[C@@H](OC)CCN(C(=O)Cc3ccsc3)[C@@H]2C1	11.2
CC(CNC(=O)c1ccc(C#N)cc1)N1CCc2ccccc21 (configuration not stated)	83.2
CCc1nc(CN2CCN(C(=O)c3csnn3)CC2)cs1	10.2
Cn1ccc2c(NC(=O)Cn3ncc4c(c3=O)CCCCC4)cccc21	6.29
CCCc1n[nH]c(C2CN(C(=O)c3n[nH]c4ccccc34)CCO2)n1 (configuration not stated)	21
CCC(=O)N1CCN(C)C(=O)C(Cc2ccccc2-c2cccs2)C1 (configuration not stated)	22
Cc1ccc(N2CCCC(NCC3=Cc4ccccc4OC3)C2)nn1 (configuration not stated)	-4.94

Structure (SMILES)	INHIBITION [%]
O=C(O)c1ccnc(-c2ccnc(N3CCC4(CCO4)CC3)n2)c1	40.2
O=c1[nH]c(NCCCO)nc2c1C1(CCCC1)Cc1ccccc1-2	64
c1nc(COCC2CC2)c2n1CCCN(CC1CC1)C2	11.5
COC(=O)c1ccc(N2CCN(C(=O)C3CC3)C(C)C2)cc1 (configuration not stated)	31.6
Cc1ccccc1-n1cnc(Cl)c1CO	59.3
O=C1[C@@H]2CC[C@@H](CN(Cc3ccccc3OC(F)F)C2)N1CC1CC1	18.5
COc1ccccc1S(=O)(=O)Nc1cnc(O)cc1C	-13.6
Cc1occc1C(=O)NCC1OCCc2cn(C)nc21 (configuration not stated)	-14.2
O=C(N[C@@H]1CN(Cc2cccc3[nH]ccc23)C[C@H]1O)c1cscn1	-10.8
CN1CCOC(C(=O)Nc2nc(-c3ccc4c(c3)CCC4)n[nH]2)C1 (configuration not stated)	32.4
Cc1nnc(Cn2cc(I)cc(C)c2=O)o1	22.5
Cc1cc(CN2CCCC(Cn3cncn3)C2)no1 (configuration not stated)	3.73
c1nc2c(c(NC3COC4(CCCC4)C3)n1)CCNCC2 (configuration not stated)	37.7
O=C(NC1CCCN(Cc2c(F)cccc2F)C1)c1cnccn1 (configuration not stated)	23.7
CN(C)CCOCc1nnc2n1CCN(CC1CC1)CC2	36.2
Cc1cn(CC(=O)NC2CCC(C(=O)O)CC2)c2ccccc12 (configuration not stated)	26.4
Cc1ccc2c(n1)N(CCn1cccn1)CCN(C(=O)NC1CC1)C2	37.8
O=C(Cn1cc(Cl)cn1)N1CCCC(c2ccn[nH]2)C1 (configuration not stated)	28
O=C(c1cccnc1)N1CCCC1c1nc(O)cc(-c2ccccn2)n1 (configuration not stated)	36.7
Cc1cc(C(=O)N2CCCN(Cc3nccn3C(C)C)CC2)no1	-6.35
Cn1c(CN2CCCCC2)nnc1C1CCCN(c2ccncc2F)C1 (configuration not stated)	-2.43
Cc1cccc(OCC2CCCN(C(=O)CCn3ccccc3=O)C2)c1 (configuration not stated)	-10.2

Structure (SMILES)	INHIBITION [%]
Cc1ccc(CN2CCc3ncnc(OC(C)C)c3CC2)s1	-34.6
COC(=O)c1ccc(N2CCN(C(=O)c3cnccn3)C(C)C2)cc1 (configuration not stated)	-23.8
Cc1nccn1[C@@H]1CC[C@@H](N(C)S(=O)(=O)c2ccc(F)cc2)[C@H]1O	-0.4
NS(=O)(=O)c1cccnc1Nc1cccc(Cl)c1Cl	27.4
Cc1cc(N(Cc2ccon2)S(C)(=O)=O)ccc1Br	-22.6
CC(=O)c1cccc(OCCCC(=O)N(C)CCc2ccncc2)c1	-8.19
CCOC(=O)N(C)CC(=O)NCCc1coc(-c2ccc(C)cc2)n1	11.4
CCOc1cc(CNCc2cnc(C)cn2)c(Cl)cc1OC(C)C	63.5
Cc1nc(CO[C@H]2CN(C(=O)c3cnoc3C)[C@@H]3COC[C@H]23)cs1	24.9
CCN(CC)C(=O)[C@@H]1C[C@@H](N)CN1c1nc(N2CCCC2)nc(C)c1C	33.4
COC(C)(CNS(=O)(=O)c1cccnc1)c1ccccc1F (configuration not stated)	12.1
CCc1nc(CN2CCN(CC(O)c3ccccc3)CC2)no1 (configuration not stated)	42
CCN(CC)c1nc(Nc2cccc(C(=O)O)c2)nc2ccccc12	5.18
CCNC(=O)[C@@H]1C[C@@H](N)CN1Cc1ccc(Sc2ccc(C)cc2)o1	77.7
Cc1nc(-c2cnn(C)c2)nc2c1CN(C(=O)c1cccn1C)CC2	-6.46
CN(C)C(=O)[C@@H]1CCO[C@@H]2CCN(CCc3ccccc3)C[C@@H]21	28.5
O=S(=O)(C1CC1)N1CCO[C@H]2[C@@H](Oc3ncccc3F)CC[C@@H]21	-30
Cc1cc(C)n2cc(CN3CCC(N4CCN(C)C4=O)CC3)nc2n1	39.1
CC(C)Oc1ccc(C(=O)NCc2ccc3c(c2)CCCN3C)cn1	29.2
O[C@H]1CCN(Cc2ccoc2)[C@H]1Cc1cccnc1	41.4
COc1ccc(C(C)NC(=O)c2nn(C)c(C)c2Br)cc1 (configuration not stated)	30.2
CC1(C(=O)N2CCOCC2)CN(Cc2cccnc2)CCO1 (configuration not stated)	2.71

Structure (SMILES)	INHIBITION [%]
CN(C)c1nccc(N2CCO[C@H]3CN(Cc4ccsc4)C[C@H]32)n1	65.1
Cc1nc2ccccc2n1CCNCc1cccc(C#N)c1	17.5
CCOC(=O)c1ccc(S(=O)(=O)NCC(CC)N2CCCC2)cc1 (configuration not stated)	-9.2
Cc1nc2c(C#N)cnn2c(C)c1CCC(=O)N(C)C(C)C(C)C (configuration not stated)	62.8
O=C(NCCNCC1CNc2ccnn2C1)c1ccc(F)cc1 (configuration not stated)	32.4
O=C(c1ccoc1)N1CCC2(CCC(=O)N2Cc2ccncc2)CC1	43.8
COc1cccc(-c2ncc(CN3CC[C@@H]4CC[C@H](C3)N4)s2)c1	46.1
O=C(NC1CCCC1)c1nc(COc2ccc3c(c2)OCO3)no1	62.9
CN(C)CCNC(=O)c1ccc(S(=O)(=O)N[C@@H]2CCNC2)cc1	87.9
COc1ccc(CN2CCn3cc(CN4CCCCC4)nc3C2)cc1	0.79
O=c1[nH]c2ccccc2c2c1CCO2	30.7
CC1c2ncc(CN3CCN(C)CC3)n2CCN1Cc1cccnc1 (configuration not stated)	34.8
Cc1nc(-c2cncnc2C2CCCNC2)no1 (configuration not stated)	-3.45
O=C(NCc1ccco1)[C@H]1CC[C@@H]2[C@@H](CCN2c2ncccn2)O1	7.77
Cc1cnc(CN2CCN(c3ccnc(-c4ccccc4)n3)CC2)cn1	47.2
CCS(=O)(=O)N1CCC2(CC1)CN(c1cncnc1)C(=O)CO2	14.1
Cc1ccc(CN2CCN(C3CSCCSC3)CC2CCO)o1 (configuration not stated)	50.9
O=C1[C@H]2CN(Cc3ccccn3)C[C@H]2CN1c1ccsc1	56.7
CC(O)CN1CCC(CN(C)CCC(=O)NC2CCCCC2)CC1 (configuration not stated)	19.7
CCc1nn(C)c(Cl)c1CN(CC)Cc1cnn(CC)c1	-21.9
CNC(=O)C1CCC2(CCN(c3nncs3)CC2)CO1 (configuration not stated)	61.9
Cc1ccc(F)c(S(=O)(=O)NCc2[nH]ncc2Br)c1	52.9

Structure (SMILES)	INHIBITION [%]
CCC[C@H]1CN(CCS(C)(=O)=O)C[C@@H]1NC(=O)c1cc[nH]n1	13
COc1cccc(CN(C)Cc2cccc(C#N)c2)c1OC	-3.19
CCC(=O)N1CCC2(CC1)COCCN2Cc1ccc(F)cc1	66
CS(=O)(=O)NC[C@@H]1OC[C@H]2CN(C(=O)c3ccccn3)CC[C@H]21	-2.17
CC1CCCN(Cc2ccc(OCc3nccn3C)cc2)C1 (configuration not stated)	33.3
CC(Nc1cnn(C)c(=O)c1Cl)c1ccc(F)c(F)c1 (configuration not stated)	68.9
CNC(=O)C1(c2cnccn2)CCCN1C(=O)c1ccccc1 (configuration not stated)	35.2
O[C@H]1CCCC[C@@H]1N1CCN(CCCc2ccc3c(c2)OCO3)CC1	53.8
O[C@@H]1CN(CC2CC2)CC[C@H]1N1CCN(c2ccccc2F)CC1	53.6
Cn1ccc(C(=O)N2CCCC(c3cc(O)n(C)n3)C2)n1 (configuration not stated)	36.4
O=C(c1ccc2[nH]nnc2c1)N1C[C@H](O)[C@]2(CCCO2)C1	4.41
COCc1nn(C(C)C)c2c1CCN(Cc1ccccn1)C2	-18.4
COC(=O)CC1CCN(C(=O)Nc2ccc(-c3ccn[nH]3)cc2)C1 (configuration not stated)	37.7
CC(C)N1c2sc(-c3ccccc3)nc2CC1C(=O)NC1CCCC1 (configuration not stated)	57.1
CC(=O)N1CCC2(CCN(C(=O)c3ccc(Cl)c(C(F)(F)F)c3)CC2)C1	51.2
Cn1nc(C2CCN(C(=O)CN3CCCCC3)CC2)c2cccnc21	23.2
CC(=O)c1c(O)n(C)c2ccc(F)cc12	5.75
CN(Cc1nnc(C2CC2)n1C)C(=O)c1ccnc(OC2CCC2)c1	-13.4
CCN1CC2(CC1=O)CN(C(=O)C(C)C)CCN(S(C)(=O)=O)C2 (configuration not stated)	46.7
